# RecA intein inh: blocks M. tuberculosis RecA intein splicing; P9WHJ3; cell-free RecA intein splicing, fluorescence; inhibition, % (test concentration not listed); 290,000 tested, 0.75% active; AID 2221; in the data active means inhibition above about 30%;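 further: 0% = vehicle wells and 100% = reference inhibitor control wells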
# Target sequence (P9WHJ3 whole entry, looked up): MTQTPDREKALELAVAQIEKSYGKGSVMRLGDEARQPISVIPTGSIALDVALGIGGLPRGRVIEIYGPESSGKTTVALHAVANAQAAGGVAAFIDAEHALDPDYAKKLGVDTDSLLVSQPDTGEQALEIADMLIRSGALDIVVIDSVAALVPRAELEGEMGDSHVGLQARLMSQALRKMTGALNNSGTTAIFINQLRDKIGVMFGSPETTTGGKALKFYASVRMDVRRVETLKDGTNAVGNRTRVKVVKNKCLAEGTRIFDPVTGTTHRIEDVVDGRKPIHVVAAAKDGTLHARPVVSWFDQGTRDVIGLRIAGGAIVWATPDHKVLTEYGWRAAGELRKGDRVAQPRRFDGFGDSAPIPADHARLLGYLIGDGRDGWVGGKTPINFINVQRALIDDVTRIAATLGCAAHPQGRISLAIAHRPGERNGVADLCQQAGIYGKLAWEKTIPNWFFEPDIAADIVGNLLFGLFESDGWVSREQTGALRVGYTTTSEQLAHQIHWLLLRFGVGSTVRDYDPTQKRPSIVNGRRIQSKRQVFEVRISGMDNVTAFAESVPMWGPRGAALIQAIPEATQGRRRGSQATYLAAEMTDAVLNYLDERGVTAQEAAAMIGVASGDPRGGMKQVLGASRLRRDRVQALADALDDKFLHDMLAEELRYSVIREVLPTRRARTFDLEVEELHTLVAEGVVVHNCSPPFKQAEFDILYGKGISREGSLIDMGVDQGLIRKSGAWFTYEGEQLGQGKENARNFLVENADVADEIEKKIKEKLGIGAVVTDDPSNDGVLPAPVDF
# CCHF vOTU inh: CCHFV vOTU protease inhibition; Pep-AMC fluorescence; inhibition, % at 11.5 µM; 370,000 tested, 0.55% active; AID 651958; further: 0% = vehicle wells with enzyme and 100% = no enzyme wells
# GDH-TPI counter: inhibits GDH-TPI coupling enzymes, artifact for Mtb FBA screen. GDH-TPI coupled enzyme counterscreen, NADH absorbance. inhibition, % at 4.8 µM. 360,000 tested, 1.2% active. AID 588335;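 further: 0% = DMSO wells and 100% = wells lacking the enzyme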
# FBA Mtb inh: Mtb fructose-bisphosphate aldolase inhibition | purified M. tuberculosis FBA, fluorescence read-out | P9WQA3 | AID 588726 | inhibition, % at 1 µM | 360,000 tested, 2.3% active; in the data active means inhibition above about 27%;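 further: 0% = vehicle and 100% = reference inhibitor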
# GFP chromophore: counter-screen: blocks GFP chromophore formation | shares compounds with RecA intein inh | 2,100 tested, 83% active | cell-free GFP chromophore formation, fluorescence | EC50, µM; call rule not given here
# The depositor's hits bear a star; x = no result given. Compounds with a hit are over-represented: about 4.2% of the library has one in this group of screens. Unless noted, no stated cut-off is given here; in the data, active means inhibition above about 30%; inactive means the rest.
SMILES,RecA intein inh,CCHF vOTU inh,GDH-TPI counter,FBA Mtb inh,GFP chromophore
COc1ccccc1-c1cn[nH]c(=S)n1,35*,10,7,5,>38
CC(=O)NN1C(=O)/C(=C2/Sc3ccccc3N2C)SC1=S,-4,-6,0,-7,x
CCOC(=O)C1CCN(C(=O)COC(=O)CSc2ccccc2C)CC1,x,-3,-4,0,x
Cc1cc(C2C(C#N)=C(N)Oc3n[nH]c(C)c32)c(C)s1 (centres undefined),81*,0,4,-1,37*
CCOCCc1nnc(NC(=O)CS(=O)(=O)c2ccc(C)cc2)s1,-2,7,-13,0,x
Cc1nnc(Cc2ccccc2)c2n[nH]c(C)c12,x,0,12,5,x
O=C(CN1CCN(S(=O)(=O)c2ccc(Cl)cc2)CC1)Nc1ccc2c(c1)OCO2,47*,6,8,-2,>38
COc1ccc([C@H]2OC(=O)C[C@@H]2C(=O)N2CCN(c3ccccc3F)CC2)cc1OC,x,-1,x,x,x
O=C(NCc1ccco1)c1ccccc1NS(=O)(=O)c1cccs1,3,2,-4,1,x
COc1ccc(CNC(=O)c2nc(S(=O)(=O)Cc3ccccc3)ncc2Cl)cc1,82*,14,-2,5,15*
Cc1ccc(C2=NS(=O)(=O)N(C)C(C(=O)NCc3ccccc3)=C2)cc1,-7,12,19,-1,x
COc1ccc(CN2C(=O)[C@@](O)(c3cccn3C)c3cc(Br)ccc32)cc1,x,12,x,x,x
CC1=NN(c2nc(-c3ccccc3)cs2)C(=O)C1,66*,18,4,-4,8.5*
CCCC(=O)N(C1CC(C)C(C#N)(C#N)C1(C#N)C#N)N(C)C (centres undefined),93*,0,-3,-2,4.9*
CCCc1[nH][nH]c(=O)c1C(c1cccc(Cl)c1)C(C#N)C#N (centres undefined),52*,-4,5,2,9.4*
CSc1ccccc1C(=O)N1CCN(S(=O)(=O)c2sc(C(=O)O)c(C)c2C(=O)O)CC1,x,23,-4,2,x
O=C1C(Cl)=C(N2CCCCC2)C(=O)N1c1ccccc1Cl,77*,1,6,2,6.2*
CC1=NN(c2ccc(S(=O)(=O)O)cc2Cl)C(=O)C1,82*,13,1,-1,30*
Cc1ccccc1NC(=O)OC1CCC12CCCCC2 (centres undefined),x,4,x,x,x
N#CC1=C(N)Oc2n[nH]c(-c3ccncc3)c2C1c1ccsc1 (centres undefined),54*,-10,5,5,38*
CCCCCC(=O)N1C[C@H](n2cc(C3CC3)nn2)[C@@H](O)C[C@@H]1c1ccccc1,x,10,11,4,x
CC(c1c[nH]c2ccccc12)c1c[nH]c2ccc(Br)cc12 (centres undefined),x,5,x,x,x
CCc1nc(N)nc(N)c1-c1ccc(Cl)c([N+](=O)[O-])c1,x,15,-2,1,x
Cc1ccc(NC(=O)CSc2ncc(-c3ccccc3)n2C(=O)c2ccccc2)cc1,54*,3,0,-2,1.2*
CN(CC(=O)Nc1ccc(F)c(F)c1F)C(=O)C1CCC1,-3,-11,3,0,x
SMILES,RecA intein inh,CCHF vOTU inh,GDH-TPI counter,FBA Mtb inh,GFP chromophore
O=C1CCCC(O)=C1C(C#Cc1ccccc1)C1=C(O)CCCC1=O,30*,x,9,-5,12*
COc1cc(CNC(=O)c2ccc3c(c2)S(=O)(=O)c2ccccc2C3=O)cc(OC)c1,2,13,5,-2,x
CCOC(=O)/C(=C\c1ccccc1)C(=O)CCN1CCOCC1,x,9,-8,-2,x
Cc1cc(N2CCN(C(=O)c3ccco3)CC2)n2ncc(-c3ccccc3)c2n1,2,18,14,2,x
N#CC1=C(N)Oc2n[nH]c(-c3ccccc3)c2C1c1ccsc1 (centres undefined),86*,8,22,-2,31*
C[C@@H]1COc2cccc(NC3CC3)c2S(=O)(=O)N1,x,-26,x,x,x
Cc1ccccc1NC(=O)Cn1nnc(-c2ccncc2)n1,x,-4,x,x,x
COC(=O)C(C)Sc1nc2ccsc2c(=O)n1Cc1ccccc1 (centres undefined),7,13,-1,-2,x
N=C1CCC(=N)c2c1c(O)c1ccccc1c2O,91*,x,-3,0,28*
Cc1ccccc1N1C(=O)c2ccccc2C1Nc1cccnc1 (centres undefined),33*,8,-14,0,>38
CC(OC(=O)c1ccc(S(=O)(=O)N2CCCCC2)cc1)C(=O)Nc1ccc(C(N)=O)cc1 (centres undefined),x,5,-3,0,x
CCOc1ccc(NS(=O)(=O)c2ccc(C(=O)NCC(c3ccc(OC)cc3)N3CCCC3)cc2)cc1 (centres undefined),1,-10,1,1,x
CC[C@@H]1CC=C[C@H]2[C@H]1C(=O)N(Cc1ccccc1)[C@H]2c1ccc2ccccc2c1,8,x,x,x,x
CC1=NNC(=O)/C1=C\c1cn(-c2ccccc2)nc1-c1ccc(F)cc1,66*,x,9,0,2.5*
COc1cccc(-n2nnnc2S(C)(=O)=O)c1,91*,x,3,1,7.3*
CC(C)c1nnc(NC(=O)c2nc(S(=O)(=O)Cc3ccccc3F)ncc2Cl)s1,83*,-3,x,x,14*
O=c1c(-c2ccccc2)c(O)cc(-c2ccncc2)n1-c1ccc(Cl)cc1,4,-5,9,1,x
Cc1onc(-c2c(Cl)cccc2Cl)c1C(=O)N1C(C)CCCC1C (centres undefined),81*,6,0,2,>38
COC(=O)C1C(O)=C(C=Nc2ccccc2)C(=O)CC1(C)C (centres undefined),-7,5,21,-4,x
CSc1nnc(NC(=O)c2nc(S(=O)(=O)Cc3ccccc3F)ncc2Cl)s1,76*,6,7,-3,23*
CCN(CC)C(=O)c1ccc2c(c1)C1C(Cl)C(Sc3ccccc3[N+](=O)[O-])CC1C(C(=O)O)N2 (centres undefined),36*,x,28,-9,23*
COc1ccccc1-c1cc(C(F)(F)F)nc(S(=O)(=O)CCCC(=O)N2CCOCC2)n1,48*,6,12,3,16*
CCOC(=O)c1c(NC(=O)/C=C/C(=O)O)sc(C)c1-c1ccc(C)c(C)c1,78*,27,14,1,14*
O=C(O)c1ccccc1Nc1cc(Cl)c2nonc2c1[N+](=O)[O-],90*,17,13,-18,2.6*
O=[N+]([O-])c1ccc(N2CCCCCC2)c2nonc12,-14,14,9,-8,x
